The values that follow come from PubChem BioAssay.

Each structure is given as a SMILES string. Values joined by “and” are separate entries in the source; they are usually repeats but may differ in a detail not shown here. Identical values can stand only once. Results filed as inconclusive are left out. For some of these results: Results with a measured potency or affinity are listed apart. Active and inactive are the calls of the source. Unless noted, the limit is not given here; nearly all actives have AC50 up to about 26 µM.

Test [1] relates to Aerobactin synthetase IucA (Klebsiella pneumoniae). Description: inhibition of K. pneumoniae IucA enzyme – biochemical, Tocris library, absorbance (AID 1345561; call rule not given here;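 also: 100% = enzyme without compound and 0% = no enzyme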). As to conditions: purified IucA enzyme assay, absorbance (OD) read-out; stronger effect = lower value;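 tested at 8 µM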.
Test [2] in a line: viability loss in pontine glioma line – cell-based, SU-DIPG-XVII, MIPE5.0, CellTiter-Glo, qHTS, dose response (AID 1347060).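 As to AC50: cells exposed to compound for 48 hours before viability readout.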 As to conditions: CellTiter-Glo ATP luminescence. A general note: ATP-based viability assays read luminescence as a measure of living cells.
Test [3] is described as follows: viability loss in pontine glioma line – cell-based, SU-DIPG-XIII, MIPE4.0, CellTiter-Glo, qHTS, dose response (AID 1347061; cut-off not given, nearly all actives have AC50 up to about 37 µM;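 also: cells exposed to compound for 48 hours before readout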). As to conditions: CellTiter-Glo ATP luminescence.
A short description of test [4]: viability loss in pontine glioma line – cell-based, SU-DIPG-XIII, MIPE5.0, CellTiter-Glo, qHTS, dose response (AID 1347064; cut-off not given, nearly all actives have AC50 up to about 23 µM). As to conditions: CellTiter-Glo ATP luminescence.
Test [5] in a line: viability loss in pontine glioma line – cell-based, SU-DIPG-XXV, MIPE5.0, CellTiter-Glo, qHTS, dose response (AID 1347065).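 Also: cells exposed to compound for 48 hours before ATP readout.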 The note with it: CellTiter-Glo ATP luminescence.
A short description of test [6]: JHH-DIPG-1 glioma cell viability, MIPE5.0 library, CellTiter-Glo luminescence, qHTS (AID 1347067).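 Also: cells exposed to compound for 48 hours before readout.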 The note with it: JHH-DIPG-1 glioma viability, CellTiter-Glo ATP luminescence.
Test [7] can be described thus: growth inhibition of DIPG cells – cell-based, MIPE5.0 library, qHTS (AID 1347068; cut-off not given, nearly all actives have IC50 up to about 30 µM). The note with it: SU-DIPG-XXV viability. For orientation: In qHTS, concentration-response curves come from the screen itself.
Test [8] is described as follows: yeast 75Q aggregation reduction – 75Q-TubU reporter (AID 1593). The note with it: Yeast 75Q polyglutamine aggregation reporter.
Test [9] in a line: restoration of touch response, mutant HTT neurons – whole organism, C. elegans mechanosensory neurons, N-terminal huntingtin (AID 1599). As to conditions: C. elegans polyQ-huntingtin mechanosensory neurons, stronger effect = higher value.
Test [10] in a line: blockers of cytochrome c efflux from mitochondria – biochemical, purified mitochondria (AID 1603).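 Also: mouse liver mitochondria challenged with calcium chloride; signal normalized to the plate average as 100%.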 As to conditions: stronger effect = lower value.
Test [11] in a line: polyglutamine aggregate formation blockers (AID 1604). The note with it: polyglutamine-induced protein aggregation inhibition assay; stronger effect = higher value; tested at 2.5 µM.
A short description of test [12]: glutamate transport activators, MN-1 cells, MN-1 cell line (AID 1612).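 Also: tested at 1 µM final; 0% = mean of DMSO vehicle wells on each plate; positive means more glutamate uptake than control and negative means less.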 The note with it: MN-1 motor neuron cells, stronger effect = higher value.
Test [13] in a line: 75Q-TubH aggregate inhibition, S. cerevisiae, yeast (AID 1616). The note with it: S. cerevisiae 75Q-TubH polyglutamine aggregation suppression; stronger effect = higher value.
A short description of test [14]: GFP-Q80 aggregate reduction, neuronal-like cells, cell-based, NGF-treated PC12, GFPQ80 (AID 1614).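 Also: lower means fewer inclusions and 0 means no inclusions at all.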 As to conditions: PC12 NGF-treated GFP-polyQ80 inclusion reduction.
The subject of test [15] is Hepatitis C virus NS3 helicase. Description: blockers of NS3h binding to ssDNA – biochemical, fluorescence polarization, LOPAC1280 library, primary screen (AID 687035; in the data active = inhibition above about 37%). As to conditions: Purified HCV NS3 helicase, Cy5-dT15 ssDNA binding fluorescence polarization; stronger effect = higher value; concentration not given here.
Test [16] is described as follows: compounds altering Cy5-DNA-NS3h complex signal – biochemical, LOPAC1280, artefact control for HCV NS3 helicase inhibitor project (AID 687037; call rule not given here). The note with it: Cy5-DNA-NS3h complex fluorescence interference counterscreen. In general terms: The purpose of a counterscreen is to sort out artefacts and off-target activity.
Test [17] is described as follows: growth inhibition, single agent or in combination, cell-based, chromothripsis tumors, cisplatin or BGB combos (AID 1671449; in the data active = inhibition above about 80%;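 also: cells exposed for 96 hours; 0% = vehicle DMSO and 100% = killing by high DMSO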). As to conditions: LFS_MB_P medulloblastoma cells.
Test [18] in a line: growth inhibition, single agent and combos, cell-based, chromothripsis tumors, cisplatin or BGB combos (AID 1671450; in the data active = inhibition above about 80%;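 also: cells exposed to compound for four days; 0% = vehicle DMSO and 100% = cell killing by high DMSO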). As to conditions: HDN33 neuroblastoma cells, stronger effect = higher value.
Test [19] in a line: growth inhibition, single agents and combos, ICB984, cell-based, cisplatin or BGB combos, synergistic combos for chromothripsis tumors (AID 1671451; call rule not given here;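 also: cells exposed for 96 hours before readout; 0% = vehicle DMSO and 100% = killing by high DMSO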). As to conditions: ICB984 medulloblastoma cells, drug combinations, stronger effect = higher value.
A short description of test [20]: growth inhibition, single agents and combos, HTB85, cell-based, BGB or cisplatin IC20 combos, synergistic combos for chromothripsis tumors (AID 1671453; in the data active = inhibition above about 80%;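 also: cells exposed for 96 hours before readout; 0% = vehicle DMSO and 100% = high DMSO killing control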). The note with it: HTB85 osteosarcoma cells, drug combinations, stronger effect = higher value.

In general, remaining activity refers to the signal under treatment as a percentage of the control signal. On to `O=S(=O)(c1cccc2cnccc12)N1CCCNCC1`, for which the remaining activity in test [1] is 109% (inactive). The result in test [2], in test [3], in test [4], in [5], in test [6] and in [7] was inactive.
`CC(C)c1c(C(=O)Nc2ccccc2)c(-c2ccccc2)c(-c2ccc(F)cc2)n1CC[C@@H](O)C[C@@H](O)CC(=O)O`: the result in [4] and in [7] was inactive.
With `CC(C)(C)CC(C)(C)c1ccc(OCCOCC[N+](C)(C)Cc2ccccc2)cc1`, the score in test [8] is -0.06. For the same compound, the rescue above control in [9] turned out to be 0. Besides, in test [10], the cytochrome c release ratio turned out to be 15.9. The compound also returned an inhibition of aggregation in test [11] of 58.6%. For the same compound, in [12], the glutamate uptake change is -11.3%. The compound also displayed an aggregation suppression score in [13] of -0.0343.
For orientation: AC50 means the midpoint of the concentration-response curve, whichever way the signal moves. `COc1ccc(-c2nc3ccc(C4=NNC(=O)CC4C)cc3[nH]2)cc1` (configuration not stated): the AC50 in test [2] was 16.6 µM (active). Besides, the compound was classed as inactive in test [3].
For orientation: inhibition means the relative decrease from the control value, in per cent. Compound `Cc1ccc(/C(=C\CN2CCCC2)c2ccccn2)cc1` registered a score in test [8] of 1.45. In test [9], this compound showed a rescue above control of -10.7. Besides, the cytochrome c release ratio in test [10] was 1.11. In addition, in [11], the inhibition of aggregation is 23.8%. Also, the glutamate uptake change in test [12] was -7.2%. The compound further gave an inclusion score in [14] of 2. The aggregation suppression score in test [13] is 0.939. Further, the inhibition in test [15] is 1% (inactive). The fluorescence ratio (interference) in test [16] was 1 (inactive). For the same compound, the remaining activity in [1] was 77.2% (inactive).
Turning to `O=C(O)c1cn(C2CC2)c2cc(N3CCNCC3)c(F)cc2c1=O`, the score in test [8] came to 1.22. In test [9], this compound returned a rescue above control of 13.4. Besides, the cytochrome c release ratio in test [10] worked out at 1.03. This compound also displayed an inhibition of aggregation in test [11] of 20.6%. Besides, the glutamate uptake change in test [12] is -1.59%. The compound further returned an inclusion score in test [14] of 2. Also, the aggregation suppression score in test [13] turned out to be 1.3. Also, the call in test [2], in test [3], in test [4], in [5], in test [6] and in [7] was inactive.
With `CC(C)(C)c1ccc(C(O)CCCN2CCC(C(O)(c3ccccc3)c3ccccc3)CC2)cc1` (configuration not stated), in [8], the score amounted to 0.48. Moreover, in test [10], the cytochrome c release ratio worked out at 4.87. Further, the inhibition of aggregation in test [11] was found to be 4.76%. Also, in [12], the glutamate uptake change is -7.35%. The compound further displayed an aggregation suppression score in [13] of 0.868. Further, in [15], the inhibition was -3% (inactive). The fluorescence ratio (interference) in test [16] was 0.9 (inactive).
In the case of `CN1[C@@H]2CC(OC(=O)[C@H](CO)c3ccccc3)C[C@H]1[C@@H]1O[C@@H]12` (some centres not stated), the remaining activity in test [1] is 104% (inactive).
With `NCCCC(O)(P(=O)(O)O)P(=O)(O)O`, the compound was called inactive in [2], in test [3], in test [4], in test [5], in test [6] and in test [7].
For the compound `CC(C)(C(=O)O)c1ccc(C(O)CCCN2CCC(C(O)(c3ccccc3)c3ccccc3)CC2)cc1` (configuration not stated), the inhibition in [15] was -1% (inactive). The fluorescence ratio (interference) in test [16] was 1.1 (inactive). Moreover, the remaining activity in [1] is 89.1% (inactive).
On to `O=C(O)CCn1c2c(c3ccccc31)C[C@H](NS(=O)(=O)c1ccc(F)cc1)CC2`, for which the compound was classed as inactive in test [2], in test [3], in test [5], in test [6] and in test [7].
As to `CN(C)c1nc(N(C)C)nc(N(C)C)n1`, the inhibition in test [17] (at 0.5 µM, stronger effect = higher value) is -34.2% (inactive) and -27.6% (inactive); in test [17] (measured here: combination with BGB IC20, at 0.005 µM) it was -17.9% and -27.7%; in test [17] (measured here: combination with BGB IC40, at 0.005 µM) it was -17.9% and -14.9%; in [17] (measured here: combination with BGB IC40, at 0.05 µM), -9.42% and -37.8%; in test [17] (measured here: combination with cisplatin, at 0.5 µM, stronger effect = higher value) it was -34.2% and -25.4%; in test [17] (measured here: combination with cisplatin, at 5 µM, stronger effect = higher value), -44.4% and -48.3%. For the same compound, the inhibition is -7.22% and 3.98% in test [18] (BGB combo, at 5 µM); 2.99% (inactive) and -25.1% (inactive) in test [18] (at 0.5 µM); -6.3% and -2.36% in [18] (cisplatin combo, at 5 µM); 12.7% and -32.8% in [18] (measured here: with BGB IC20 combination, at 0.5 µM); 1.13% and -2.01% in [18] (measured here: with cisplatin IC20 combination, at 0.5 µM); -11% and -2.53% in [18] (single agent, at 5 µM). Also, the inhibition in test [19] (BGB IC20 combo, at 0.005 µM) is -31.6% and 0.139%; in test [19] (BGB IC40 combo, at 0.005 µM) it was -11.1% and -14.4%; in [19] (BGB IC40 combo, at 0.05 µM) it was -16% and -10.6%; in test [19] (at 0.5 µM) it was -16.4% (inactive) and -22.8% (inactive); in test [19] (cisplatin combo, at 0.05 µM), -16% and -14.5%; in test [19] (cisplatin combo, at 0.5 µM), -23.9% and -10.7%. Further, the inhibition was -16.8% and 0.591% in [19] (cisplatin combo, at 5 µM); -7.32% and -28.4% in test [19] (measured here: 5 uM single agent, at 5 µM); -13.6% (inactive) and -3.84% (inactive) in [20] (at 0.5 µM); -29.4% and -7.2% in test [20] (measured here: with BGB IC20, at 0.5 µM); -7.32% and 14% in test [20] (measured here: with BGB IC20, at 5 µM); -12.3% and -1.06% in test [20] (measured here: with cisplatin IC20, at 0.5 µM). For the same compound, the inhibition in [20] (measured here: with cisplatin IC20, at 5 µM) was 6.76% and 3.22%; in test [20] (single agent, at 5 µM) it was -2.06% and 11.5%.
In [8], `COc1ccc2c3c1O[C@H]1C[C@@H](O)C=C[C@@]31CCN(C)C2` showed a score of 1.34. This compound showed a rescue above control in [9] of 0.01. For the same compound, the cytochrome c release ratio in test [10] turned out to be 0.63. The compound also showed an inhibition of aggregation in test [11] of 91.6%. For the same compound, in test [12], the glutamate uptake change was determined as 5.19%. Further, the inclusion score in test [14] worked out at 2. This compound also registered an aggregation suppression score in [13] of 1.04. In addition, the remaining activity in test [1] was 110% (inactive). The result in test [3] was inactive.
